Among the data in article PMC7862700, “An all-to-all approach to the identification of sequence-specific readers for epigenetic DNA modifications on cytosine” are binding signal values, retold here.

Assay in all cases: DAPPL (digital affinity profiling via proximity ligation, sequencing); 10 mM Tris-HCl pH 7.5, 50 mM NaCl, 1 mM DTT, 4% glycerol, room temperature, 30 min; GST-TFs on glutathione beads, 16-mer random dsDNA library, 0.1% formaldehyde crosslink after washing; high values mean tight binding
One experiment deals with T1, FLI1 (Homo sapiens, UniProt Q01543 1-452).
T1 sequence: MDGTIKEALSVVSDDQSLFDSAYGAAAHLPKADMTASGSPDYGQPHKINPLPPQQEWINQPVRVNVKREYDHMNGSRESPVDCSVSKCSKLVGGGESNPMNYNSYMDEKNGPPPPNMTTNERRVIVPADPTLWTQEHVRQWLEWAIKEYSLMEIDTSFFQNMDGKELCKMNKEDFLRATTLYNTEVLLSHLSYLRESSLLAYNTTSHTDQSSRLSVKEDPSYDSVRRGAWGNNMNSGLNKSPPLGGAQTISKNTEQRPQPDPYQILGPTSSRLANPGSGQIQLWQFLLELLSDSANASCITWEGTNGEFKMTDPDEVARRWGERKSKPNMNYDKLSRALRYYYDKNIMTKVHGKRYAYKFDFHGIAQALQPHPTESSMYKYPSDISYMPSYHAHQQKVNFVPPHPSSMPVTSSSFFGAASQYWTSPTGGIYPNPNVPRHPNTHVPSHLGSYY
The note with it: protein: recombinant; tags: N-terminal GST; dsDNA, one strand shown. Summed up:
(§1)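 Binding signal is defined as a hexamer's read frequency for one factor over its frequency for the tag-only sample. To obtain reads, GST-fused human transcription factors were expressed in yeast, captured on glutathione beads, barcoded with DNA and pooled with that sample. Pools met 200 nmole of a 16-mer random double-stranded DNA library in Tris/NaCl/DTT/glycerol buffer for 30 min at room temperature before washing, 0.1% formaldehyde crosslinking, proximity ligation (BsaI/T4 ligase, 1 h, 37 °C), PCR and Illumina NextSeq500 sequencing.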

Another experiment addresses T2, ELK1 (Homo sapiens, UniProt P19419 1-428).
T2 sequence: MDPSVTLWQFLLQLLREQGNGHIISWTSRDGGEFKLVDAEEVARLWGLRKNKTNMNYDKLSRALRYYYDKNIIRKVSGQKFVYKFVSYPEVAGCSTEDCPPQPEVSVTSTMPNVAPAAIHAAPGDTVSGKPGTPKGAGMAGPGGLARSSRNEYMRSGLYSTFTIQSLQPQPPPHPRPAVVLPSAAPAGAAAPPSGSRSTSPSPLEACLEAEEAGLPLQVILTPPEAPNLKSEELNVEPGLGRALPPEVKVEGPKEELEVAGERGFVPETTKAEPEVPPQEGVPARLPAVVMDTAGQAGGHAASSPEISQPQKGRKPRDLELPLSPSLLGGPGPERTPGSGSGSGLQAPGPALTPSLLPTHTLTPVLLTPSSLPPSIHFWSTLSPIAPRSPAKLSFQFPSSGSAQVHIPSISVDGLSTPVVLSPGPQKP
Particulars: protein: recombinant; tags: N-terminal GST; dsDNA, one strand shown. Summed up: as §1

The target of another experiment is T3, GABPA (Homo sapiens, UniProt Q06546 1-454).
T3 sequence: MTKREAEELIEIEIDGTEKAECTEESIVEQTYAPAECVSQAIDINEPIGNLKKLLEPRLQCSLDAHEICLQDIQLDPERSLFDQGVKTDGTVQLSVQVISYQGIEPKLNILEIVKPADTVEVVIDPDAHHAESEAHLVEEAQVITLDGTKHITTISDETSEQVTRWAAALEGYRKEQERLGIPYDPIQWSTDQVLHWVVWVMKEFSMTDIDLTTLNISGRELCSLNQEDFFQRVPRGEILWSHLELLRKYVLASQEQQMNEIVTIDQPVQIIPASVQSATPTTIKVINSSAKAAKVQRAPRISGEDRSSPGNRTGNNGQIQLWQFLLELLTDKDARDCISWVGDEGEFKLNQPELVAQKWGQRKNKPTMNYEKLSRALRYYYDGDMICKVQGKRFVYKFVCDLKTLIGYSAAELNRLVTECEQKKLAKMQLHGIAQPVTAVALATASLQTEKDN
Particulars: protein: recombinant; tags: N-terminal GST; dsDNA, one strand shown. Put shortly:
as §1

The target of the next experiment is T4, ERG (Homo sapiens, UniProt P11308 1-479).
T4 sequence: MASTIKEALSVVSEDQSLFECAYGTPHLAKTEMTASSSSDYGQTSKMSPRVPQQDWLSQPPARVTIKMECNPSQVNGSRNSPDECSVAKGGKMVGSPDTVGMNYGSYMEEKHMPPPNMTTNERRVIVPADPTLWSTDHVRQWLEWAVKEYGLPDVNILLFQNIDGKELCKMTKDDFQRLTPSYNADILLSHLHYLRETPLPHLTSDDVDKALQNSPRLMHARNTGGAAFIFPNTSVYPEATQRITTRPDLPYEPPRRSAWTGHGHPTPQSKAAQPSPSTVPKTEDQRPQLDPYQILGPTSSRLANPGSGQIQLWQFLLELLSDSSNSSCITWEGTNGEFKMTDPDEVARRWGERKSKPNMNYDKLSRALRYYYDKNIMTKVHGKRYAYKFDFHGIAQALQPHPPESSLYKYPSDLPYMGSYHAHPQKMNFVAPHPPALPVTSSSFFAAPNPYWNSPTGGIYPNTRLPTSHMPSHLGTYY
The note with it: protein: recombinant; tags: N-terminal GST; dsDNA, one strand shown. Put shortly: as §1

Another experiment concerns the target ELF1 (Homo sapiens, UniProt P32519 1-619). Particulars: protein: recombinant; tags: N-terminal GST; dsDNA, one strand shown. Summed up:
as §1

In the next experiment the target is T5, EHF (Homo sapiens, UniProt Q9NZC4 1-300).
T5 sequence: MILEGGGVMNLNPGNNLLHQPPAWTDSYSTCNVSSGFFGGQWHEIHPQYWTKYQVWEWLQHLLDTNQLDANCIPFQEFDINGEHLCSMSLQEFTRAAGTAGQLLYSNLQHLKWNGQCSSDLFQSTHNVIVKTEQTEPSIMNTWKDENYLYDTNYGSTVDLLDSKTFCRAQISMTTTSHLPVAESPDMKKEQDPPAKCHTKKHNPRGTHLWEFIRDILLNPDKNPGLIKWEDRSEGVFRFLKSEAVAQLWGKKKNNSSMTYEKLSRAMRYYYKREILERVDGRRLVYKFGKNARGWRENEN
The note with it: protein: recombinant; tags: N-terminal GST; dsDNA, one strand shown. Put shortly: as §1

For another experiment, the target named is SPI1 (Homo sapiens, UniProt P17947 1-270). The note with it: protein: recombinant; tags: N-terminal GST; dsDNA, one strand shown. Summed up: as §1
Another experiment addresses SPIB (Homo sapiens, UniProt Q01892 1-262). Particulars: protein: recombinant; tags: N-terminal GST; dsDNA, one strand shown. Put shortly: as §1
In the next experiment the target is T6, ELK3 (Homo sapiens, UniProt P41970 1-407).
T6 sequence: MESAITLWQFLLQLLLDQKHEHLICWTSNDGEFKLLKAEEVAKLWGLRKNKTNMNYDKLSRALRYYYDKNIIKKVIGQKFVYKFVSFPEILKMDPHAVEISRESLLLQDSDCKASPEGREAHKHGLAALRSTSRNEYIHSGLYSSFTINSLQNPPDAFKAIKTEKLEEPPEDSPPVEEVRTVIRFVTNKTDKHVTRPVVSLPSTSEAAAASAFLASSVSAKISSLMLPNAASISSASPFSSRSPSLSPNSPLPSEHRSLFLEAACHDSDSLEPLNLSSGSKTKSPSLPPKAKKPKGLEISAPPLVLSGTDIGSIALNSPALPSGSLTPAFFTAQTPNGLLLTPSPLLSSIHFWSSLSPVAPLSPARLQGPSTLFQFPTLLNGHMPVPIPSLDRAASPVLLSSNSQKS
The note with it: protein: recombinant; tags: N-terminal GST; dsDNA, one strand shown. Summed up:
as §1

In another experiment the target is T7, FEV (Homo sapiens, UniProt Q99581 1-238).
T7 sequence: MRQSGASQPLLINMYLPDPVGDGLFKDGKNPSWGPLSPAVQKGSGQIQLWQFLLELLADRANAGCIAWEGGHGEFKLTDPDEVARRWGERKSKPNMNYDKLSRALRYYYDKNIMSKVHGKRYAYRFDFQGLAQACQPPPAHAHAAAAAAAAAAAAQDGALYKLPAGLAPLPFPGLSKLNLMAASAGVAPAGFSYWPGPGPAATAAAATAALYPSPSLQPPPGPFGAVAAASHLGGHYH
Particulars: protein: recombinant; tags: N-terminal GST; dsDNA, one strand shown. Summed up:
as §1

The next experiment addresses ETV5 (Homo sapiens, UniProt P41161 1-510). The note with it: protein: recombinant; tags: N-terminal GST; dsDNA, one strand shown. Put shortly: as §1
For a further experiment, the target named is HSF1 (Homo sapiens, UniProt Q00613 1-529). Particulars: protein: recombinant; tags: N-terminal GST; chain copies: 3; dsDNA, one strand shown. Summed up:
as §1

Another experiment addresses ELF4 (Homo sapiens, UniProt Q99607 1-663). The note with it: protein: recombinant; tags: N-terminal GST; dsDNA, one strand shown. Put shortly:
as §1

The target of a further experiment is T8, ELK4 (Homo sapiens, UniProt P28324-2 1-405).
T8 sequence: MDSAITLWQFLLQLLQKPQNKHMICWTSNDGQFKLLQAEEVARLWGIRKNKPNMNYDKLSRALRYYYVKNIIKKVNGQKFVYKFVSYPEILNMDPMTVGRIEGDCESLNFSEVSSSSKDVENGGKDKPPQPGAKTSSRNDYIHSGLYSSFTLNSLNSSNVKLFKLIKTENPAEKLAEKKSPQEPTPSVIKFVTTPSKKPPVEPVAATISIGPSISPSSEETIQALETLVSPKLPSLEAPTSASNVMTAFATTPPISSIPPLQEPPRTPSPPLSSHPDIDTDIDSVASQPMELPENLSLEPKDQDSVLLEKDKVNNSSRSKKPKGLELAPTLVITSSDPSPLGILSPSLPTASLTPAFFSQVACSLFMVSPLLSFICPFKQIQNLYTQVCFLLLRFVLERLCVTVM
Particulars: protein: recombinant; tags: N-terminal GST; dsDNA, one strand shown. Put shortly:
as §1

In another experiment the target is T9, ETV2 (Homo sapiens, UniProt O00321 1-342).
T9 sequence: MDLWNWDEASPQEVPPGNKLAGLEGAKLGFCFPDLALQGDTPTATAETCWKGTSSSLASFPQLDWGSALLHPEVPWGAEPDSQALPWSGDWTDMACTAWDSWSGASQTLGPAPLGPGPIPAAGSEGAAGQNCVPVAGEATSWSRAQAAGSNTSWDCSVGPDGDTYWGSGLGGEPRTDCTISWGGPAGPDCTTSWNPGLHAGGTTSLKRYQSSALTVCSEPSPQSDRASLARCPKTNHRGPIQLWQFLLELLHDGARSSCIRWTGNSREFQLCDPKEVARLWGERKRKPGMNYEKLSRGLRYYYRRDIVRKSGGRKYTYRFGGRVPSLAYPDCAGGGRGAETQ
The note with it: protein: recombinant; tags: N-terminal GST; dsDNA, one strand shown. Summed up:
as §1

A further experiment has as its target T10, ELF3 (Homo sapiens, UniProt P78545 1-371).
T10 sequence: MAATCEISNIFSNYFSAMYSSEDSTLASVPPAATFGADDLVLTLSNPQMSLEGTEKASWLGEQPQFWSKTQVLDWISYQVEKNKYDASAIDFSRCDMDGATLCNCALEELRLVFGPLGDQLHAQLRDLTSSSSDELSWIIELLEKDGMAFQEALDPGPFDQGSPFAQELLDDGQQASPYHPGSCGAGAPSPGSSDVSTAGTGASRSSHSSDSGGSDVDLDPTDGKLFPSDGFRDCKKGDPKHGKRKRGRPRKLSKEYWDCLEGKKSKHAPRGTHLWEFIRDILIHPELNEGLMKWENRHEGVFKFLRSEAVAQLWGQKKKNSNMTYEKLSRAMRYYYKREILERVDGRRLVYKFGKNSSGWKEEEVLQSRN
The note with it: protein: recombinant; tags: N-terminal GST; dsDNA, one strand shown. Put shortly: as §1

Another experiment concerns the target CRX (Homo sapiens, UniProt O43186 1-299). Particulars: protein: recombinant; tags: N-terminal GST; dsDNA, one strand shown. Summed up: as §1
For the next experiment, the target named is ETV1 (Homo sapiens, UniProt P50549 1-477). Particulars: protein: recombinant; tags: N-terminal GST; dsDNA, one strand shown. Put shortly: as §1
Sequence of ETV1 (P50549 whole entry): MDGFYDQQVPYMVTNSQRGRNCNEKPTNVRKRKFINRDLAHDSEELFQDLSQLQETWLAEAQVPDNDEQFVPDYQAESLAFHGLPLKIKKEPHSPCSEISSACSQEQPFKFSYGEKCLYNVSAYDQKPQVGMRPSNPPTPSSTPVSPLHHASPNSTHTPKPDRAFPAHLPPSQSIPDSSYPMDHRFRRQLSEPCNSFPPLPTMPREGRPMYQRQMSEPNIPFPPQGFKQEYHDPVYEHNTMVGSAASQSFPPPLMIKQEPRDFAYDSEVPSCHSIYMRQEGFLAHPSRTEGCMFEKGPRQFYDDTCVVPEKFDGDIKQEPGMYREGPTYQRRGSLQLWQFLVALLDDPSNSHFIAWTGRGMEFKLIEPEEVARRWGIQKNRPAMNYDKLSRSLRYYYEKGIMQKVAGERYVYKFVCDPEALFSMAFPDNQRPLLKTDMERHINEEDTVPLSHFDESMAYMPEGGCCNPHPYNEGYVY

Sequence of ELF1 (P32519 whole entry): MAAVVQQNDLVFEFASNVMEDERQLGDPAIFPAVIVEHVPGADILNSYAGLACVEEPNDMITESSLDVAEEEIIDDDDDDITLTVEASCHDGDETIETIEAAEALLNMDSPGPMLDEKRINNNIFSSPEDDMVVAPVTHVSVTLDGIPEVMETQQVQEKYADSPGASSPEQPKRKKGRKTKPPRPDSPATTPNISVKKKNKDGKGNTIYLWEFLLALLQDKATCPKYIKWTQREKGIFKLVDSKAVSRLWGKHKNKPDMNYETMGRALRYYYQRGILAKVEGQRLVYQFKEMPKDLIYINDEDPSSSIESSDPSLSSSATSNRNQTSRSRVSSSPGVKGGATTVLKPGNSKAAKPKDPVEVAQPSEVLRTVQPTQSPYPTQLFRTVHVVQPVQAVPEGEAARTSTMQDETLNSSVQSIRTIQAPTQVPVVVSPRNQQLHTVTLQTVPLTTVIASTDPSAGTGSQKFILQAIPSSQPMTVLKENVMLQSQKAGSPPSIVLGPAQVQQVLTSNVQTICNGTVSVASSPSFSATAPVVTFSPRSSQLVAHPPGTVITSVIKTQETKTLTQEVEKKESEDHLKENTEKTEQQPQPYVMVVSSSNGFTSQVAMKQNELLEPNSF
Sequence of ELF4 (Q99607 whole entry): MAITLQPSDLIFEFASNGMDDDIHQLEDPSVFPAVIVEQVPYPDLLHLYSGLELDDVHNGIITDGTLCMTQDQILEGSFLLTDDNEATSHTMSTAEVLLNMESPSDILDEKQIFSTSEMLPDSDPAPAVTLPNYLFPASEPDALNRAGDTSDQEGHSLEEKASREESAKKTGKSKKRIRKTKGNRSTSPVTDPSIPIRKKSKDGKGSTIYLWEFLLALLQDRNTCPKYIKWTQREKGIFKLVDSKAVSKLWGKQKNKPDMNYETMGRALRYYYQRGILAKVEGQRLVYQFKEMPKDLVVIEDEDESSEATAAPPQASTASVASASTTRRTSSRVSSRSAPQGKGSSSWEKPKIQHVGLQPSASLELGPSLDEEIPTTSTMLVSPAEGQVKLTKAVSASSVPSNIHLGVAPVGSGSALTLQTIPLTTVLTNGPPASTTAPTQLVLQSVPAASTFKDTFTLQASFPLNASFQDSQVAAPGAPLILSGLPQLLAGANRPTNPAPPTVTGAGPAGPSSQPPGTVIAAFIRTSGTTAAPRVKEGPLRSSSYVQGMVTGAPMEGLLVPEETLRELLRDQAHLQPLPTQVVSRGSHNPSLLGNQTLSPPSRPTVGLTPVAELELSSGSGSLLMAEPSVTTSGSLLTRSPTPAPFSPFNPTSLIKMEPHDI
Sequence of SPIB (Q01892 whole entry): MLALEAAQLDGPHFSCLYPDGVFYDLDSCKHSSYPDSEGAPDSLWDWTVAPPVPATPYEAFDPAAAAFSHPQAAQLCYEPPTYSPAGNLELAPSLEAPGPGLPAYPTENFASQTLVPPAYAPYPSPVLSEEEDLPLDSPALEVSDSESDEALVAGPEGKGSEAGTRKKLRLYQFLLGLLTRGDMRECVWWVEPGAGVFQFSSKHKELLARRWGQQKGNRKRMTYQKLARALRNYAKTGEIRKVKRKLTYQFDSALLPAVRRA
Sequence of ETV5 (P41161 whole entry): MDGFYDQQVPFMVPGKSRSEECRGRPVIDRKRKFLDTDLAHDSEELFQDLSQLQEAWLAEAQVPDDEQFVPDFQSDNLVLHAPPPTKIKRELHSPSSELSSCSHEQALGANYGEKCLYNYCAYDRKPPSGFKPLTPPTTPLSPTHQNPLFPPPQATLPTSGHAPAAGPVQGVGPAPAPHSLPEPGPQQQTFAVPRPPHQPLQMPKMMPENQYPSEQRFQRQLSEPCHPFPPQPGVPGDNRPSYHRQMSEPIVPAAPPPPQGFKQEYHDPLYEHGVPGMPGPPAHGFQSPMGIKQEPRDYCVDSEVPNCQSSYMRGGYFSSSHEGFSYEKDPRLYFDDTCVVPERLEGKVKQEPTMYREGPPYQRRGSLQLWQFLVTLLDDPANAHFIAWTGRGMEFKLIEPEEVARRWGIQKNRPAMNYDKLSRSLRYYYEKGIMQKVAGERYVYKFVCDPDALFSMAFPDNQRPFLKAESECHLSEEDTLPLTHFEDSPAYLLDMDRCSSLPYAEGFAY
Sequence of HSF1 (Q00613 whole entry): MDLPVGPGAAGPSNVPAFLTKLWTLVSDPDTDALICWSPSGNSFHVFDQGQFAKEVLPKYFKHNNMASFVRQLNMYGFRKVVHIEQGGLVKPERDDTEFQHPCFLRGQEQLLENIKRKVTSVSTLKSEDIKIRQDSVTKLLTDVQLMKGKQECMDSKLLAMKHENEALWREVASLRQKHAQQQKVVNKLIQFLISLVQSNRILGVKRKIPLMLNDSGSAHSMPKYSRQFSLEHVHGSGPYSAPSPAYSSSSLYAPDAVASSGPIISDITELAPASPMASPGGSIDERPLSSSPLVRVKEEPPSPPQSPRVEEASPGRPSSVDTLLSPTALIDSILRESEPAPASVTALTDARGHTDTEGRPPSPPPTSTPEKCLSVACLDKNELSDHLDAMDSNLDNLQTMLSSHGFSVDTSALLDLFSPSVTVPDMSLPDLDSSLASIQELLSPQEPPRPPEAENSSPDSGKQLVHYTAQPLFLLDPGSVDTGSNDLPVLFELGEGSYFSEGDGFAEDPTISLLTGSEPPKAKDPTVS
Sequence of CRX (O43186 whole entry): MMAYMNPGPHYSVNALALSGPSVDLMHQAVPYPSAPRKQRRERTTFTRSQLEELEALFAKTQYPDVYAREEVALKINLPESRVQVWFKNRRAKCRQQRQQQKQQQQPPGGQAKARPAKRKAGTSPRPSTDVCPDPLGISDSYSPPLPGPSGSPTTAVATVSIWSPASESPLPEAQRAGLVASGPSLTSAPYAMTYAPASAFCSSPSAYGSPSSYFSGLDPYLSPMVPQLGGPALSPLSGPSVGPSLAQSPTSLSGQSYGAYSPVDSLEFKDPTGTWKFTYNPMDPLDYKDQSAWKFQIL

Regarding TTACGC, the binding signal with FLI1 is 1.15 fold enrichment (6-mer frequency, TF over GST control); with ELK1, 1.06 fold enrichment (6-mer frequency, TF over GST control); with GABPA it was 1.07 fold enrichment (6-mer frequency, TF over GST control); with ERG, 1.08 fold enrichment (6-mer frequency, TF over GST control); with ELF1, 1.12 fold enrichment (6-mer frequency, TF over GST control); in the experiment with EHF it was 1.06 fold enrichment (6-mer frequency, TF over GST control). The binding signal was 1.07 fold enrichment (6-mer frequency, TF over GST control) with SPI1; 1.02 fold enrichment (6-mer frequency, TF over GST control) with SPIB; 1.21 fold enrichment (6-mer frequency, TF over GST control) with ELK3; 1.1 fold enrichment (6-mer frequency, TF over GST control) with FEV; 1.19 fold enrichment (6-mer frequency, TF over GST control) with ETV5; 1.39 fold enrichment (6-mer frequency, TF over GST control) with HSF1. Besides, the binding signal in the experiment with ELF4 is 1.19 fold enrichment (6-mer frequency, TF over GST control); in the experiment with ELK4, 1.04 fold enrichment (6-mer frequency, TF over GST control); in the experiment with ETV2 it was 1.16 fold enrichment (6-mer frequency, TF over GST control); with ELF3 it was 1.01 fold enrichment (6-mer frequency, TF over GST control); with CRX, 1.81 fold enrichment (6-mer frequency, TF over GST control); with ETV1, 1.13 fold enrichment (6-mer frequency, TF over GST control).
